Source: the supplement of paper PMC6411743
± gives the standard deviation of the averaged measurements. The full data set covers some 6,200 targets. This sample favours those with the largest changes.

Assays:
Assay in all cases: NP40-soluble protein abundance relative to vehicle (solubility fold change) (ratio); higher = more soluble protein in presence of AMP-PNP
DDX52 = biological target: T1, DDX52 (UniProt Q9Y2R4)
T1 sequence (whole entry): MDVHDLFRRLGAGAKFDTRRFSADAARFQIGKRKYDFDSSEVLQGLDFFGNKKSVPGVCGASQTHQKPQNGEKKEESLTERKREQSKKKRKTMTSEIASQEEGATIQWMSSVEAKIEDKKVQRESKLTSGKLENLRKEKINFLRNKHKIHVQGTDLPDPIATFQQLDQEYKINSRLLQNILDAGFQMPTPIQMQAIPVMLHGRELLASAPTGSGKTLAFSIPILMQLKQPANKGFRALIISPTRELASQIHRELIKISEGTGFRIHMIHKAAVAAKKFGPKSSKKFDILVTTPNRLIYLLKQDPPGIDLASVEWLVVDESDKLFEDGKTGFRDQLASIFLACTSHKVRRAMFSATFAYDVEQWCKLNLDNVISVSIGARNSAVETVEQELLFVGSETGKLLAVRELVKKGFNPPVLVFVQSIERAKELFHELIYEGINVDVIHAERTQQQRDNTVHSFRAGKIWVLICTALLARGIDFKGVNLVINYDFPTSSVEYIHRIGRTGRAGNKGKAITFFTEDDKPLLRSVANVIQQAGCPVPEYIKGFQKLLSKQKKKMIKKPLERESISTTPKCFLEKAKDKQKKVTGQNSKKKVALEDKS
Summary of the method: (§1)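 Data come from three independent experiments in which Dounce-homogenised Jurkat crude lysate was treated at eight concentrations from 0.1 to 10 mM. Treatment ran 10 min at room temperature and then 3 min at 37 °C, after which 0.8% NP40 and benzonase were added for 60 min at 4 °C before ultracentrifugation. The supernatant underwent TMT labelling and LC-MS/MS, and vsn-normalised intensities were expressed as fold change against the detergent-processed vehicle in each replicate.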

NKIRAS1 = biological target: T2, NKIRAS1 (UniProt Q9NYS0)
T2 sequence (whole entry): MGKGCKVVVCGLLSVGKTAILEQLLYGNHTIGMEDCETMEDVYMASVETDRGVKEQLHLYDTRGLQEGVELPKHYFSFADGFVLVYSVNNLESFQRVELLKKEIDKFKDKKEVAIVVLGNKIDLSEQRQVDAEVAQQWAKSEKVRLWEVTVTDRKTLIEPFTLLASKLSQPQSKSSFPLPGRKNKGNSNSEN
Summary of the method: as §1

POLG2 = biological target: T3, POLG2 (UniProt Q9UHN1)
T3 sequence (whole entry): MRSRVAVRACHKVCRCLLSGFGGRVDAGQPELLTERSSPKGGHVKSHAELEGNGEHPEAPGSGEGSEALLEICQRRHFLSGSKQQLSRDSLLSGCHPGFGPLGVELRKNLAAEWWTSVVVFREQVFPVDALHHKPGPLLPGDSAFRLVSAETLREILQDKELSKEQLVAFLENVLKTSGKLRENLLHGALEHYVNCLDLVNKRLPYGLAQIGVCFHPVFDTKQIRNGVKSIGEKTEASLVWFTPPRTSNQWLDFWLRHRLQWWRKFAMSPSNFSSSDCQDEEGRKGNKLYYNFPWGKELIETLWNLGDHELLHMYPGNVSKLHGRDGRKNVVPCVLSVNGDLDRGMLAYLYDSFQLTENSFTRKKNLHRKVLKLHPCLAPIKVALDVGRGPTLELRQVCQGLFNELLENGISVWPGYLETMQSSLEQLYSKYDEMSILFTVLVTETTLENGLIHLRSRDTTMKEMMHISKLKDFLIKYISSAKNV
Summary of the method: as §1

PRKRIP1 = biological target: T4, PRKRIP1 (UniProt Q9H875)
T4 sequence (whole entry): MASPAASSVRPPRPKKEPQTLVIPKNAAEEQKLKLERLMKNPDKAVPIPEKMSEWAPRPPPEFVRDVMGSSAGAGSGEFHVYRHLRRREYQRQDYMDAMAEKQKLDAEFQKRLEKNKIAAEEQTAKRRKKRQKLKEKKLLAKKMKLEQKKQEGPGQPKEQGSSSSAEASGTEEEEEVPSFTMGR
Summary of the method: as §1

SNX6 = biological target: T5, SNX6 (UniProt Q9UNH7)
T5 sequence (whole entry): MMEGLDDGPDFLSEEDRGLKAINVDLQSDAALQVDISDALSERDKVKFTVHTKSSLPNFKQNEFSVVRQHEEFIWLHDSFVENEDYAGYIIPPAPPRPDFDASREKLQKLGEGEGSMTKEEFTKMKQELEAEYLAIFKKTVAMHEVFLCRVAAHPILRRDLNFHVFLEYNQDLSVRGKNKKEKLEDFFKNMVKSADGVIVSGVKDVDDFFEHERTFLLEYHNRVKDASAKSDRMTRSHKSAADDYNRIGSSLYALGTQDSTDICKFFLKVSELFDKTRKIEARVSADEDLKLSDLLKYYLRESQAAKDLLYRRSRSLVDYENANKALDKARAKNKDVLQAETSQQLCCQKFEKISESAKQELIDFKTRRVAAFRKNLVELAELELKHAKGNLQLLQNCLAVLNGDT
Summary of the method: as §1

TFIP11 = biological target: T6, TFIP11 (UniProt Q9UBB9)
T6 sequence (whole entry): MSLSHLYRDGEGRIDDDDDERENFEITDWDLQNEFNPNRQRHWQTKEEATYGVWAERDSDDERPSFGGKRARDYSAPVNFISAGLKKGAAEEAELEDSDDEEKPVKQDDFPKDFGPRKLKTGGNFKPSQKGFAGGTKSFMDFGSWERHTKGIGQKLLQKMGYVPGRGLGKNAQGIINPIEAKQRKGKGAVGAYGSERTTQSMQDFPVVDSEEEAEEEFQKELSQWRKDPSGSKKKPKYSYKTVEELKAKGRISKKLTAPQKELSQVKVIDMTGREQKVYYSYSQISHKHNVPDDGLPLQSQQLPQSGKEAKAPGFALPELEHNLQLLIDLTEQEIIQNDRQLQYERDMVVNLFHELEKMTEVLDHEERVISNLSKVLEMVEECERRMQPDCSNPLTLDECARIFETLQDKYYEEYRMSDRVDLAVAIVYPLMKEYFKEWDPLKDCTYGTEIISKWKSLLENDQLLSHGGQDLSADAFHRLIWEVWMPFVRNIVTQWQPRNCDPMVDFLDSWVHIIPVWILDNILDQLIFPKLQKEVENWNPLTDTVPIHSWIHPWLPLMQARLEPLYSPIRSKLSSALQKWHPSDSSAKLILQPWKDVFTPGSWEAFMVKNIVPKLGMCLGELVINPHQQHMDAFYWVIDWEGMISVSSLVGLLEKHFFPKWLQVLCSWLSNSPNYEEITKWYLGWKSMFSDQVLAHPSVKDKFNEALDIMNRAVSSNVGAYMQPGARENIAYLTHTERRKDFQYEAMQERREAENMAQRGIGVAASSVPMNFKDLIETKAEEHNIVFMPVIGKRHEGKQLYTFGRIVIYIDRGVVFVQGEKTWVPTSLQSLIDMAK
Summary of the method: as §1

UniProt Q9BY77|Q9BY77-2 = biological target: T7, UniProt Q9BY77|Q9BY77-2
T7 sequence (whole entry): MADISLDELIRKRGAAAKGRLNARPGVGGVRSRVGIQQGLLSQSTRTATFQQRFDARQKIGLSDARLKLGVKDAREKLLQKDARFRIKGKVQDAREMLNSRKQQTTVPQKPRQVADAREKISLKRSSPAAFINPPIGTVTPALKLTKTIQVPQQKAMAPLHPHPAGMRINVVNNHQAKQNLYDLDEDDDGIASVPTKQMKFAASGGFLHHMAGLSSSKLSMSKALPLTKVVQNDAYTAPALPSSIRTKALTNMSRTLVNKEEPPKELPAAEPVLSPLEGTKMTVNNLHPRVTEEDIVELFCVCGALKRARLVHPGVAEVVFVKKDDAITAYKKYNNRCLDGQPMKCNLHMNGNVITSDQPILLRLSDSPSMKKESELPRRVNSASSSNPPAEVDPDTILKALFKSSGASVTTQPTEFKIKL
Summary of the method: as §1

## Nc1ncnc2c1ncn2[C@@H]1O[C@H](COP(=O)(O)OP(=O)(O)NP(=O)(O)O)[C@@H](O)[C@H]1O [adenylyl imidodiphosphate]
DDX52; concentration: 1mM
  NP40-soluble protein abundance: 1.08 ± 0.094
DDX52; concentration: 2mM
  NP40-soluble protein abundance: 1.1 ± 0.047
DDX52; concentration: 4mM
  NP40-soluble protein abundance: 1.18 ± 0.07
DDX52; concentration: 6mM
  NP40-soluble protein abundance: 1.22 ± 0.038
DDX52; concentration: 8mM
  NP40-soluble protein abundance: 1.28 ± 0.055
DDX52; concentration: 10mM
  NP40-soluble protein abundance: 1.39 ± 0.046
NKIRAS1; concentration: 1mM
  NP40-soluble protein abundance: 1 ± 0.033
NKIRAS1; concentration: 2mM
  NP40-soluble protein abundance: 1.025 ± 0.0079
NKIRAS1; concentration: 4mM
  NP40-soluble protein abundance: 0.981 ± 0.024
NKIRAS1; concentration: 6mM
  NP40-soluble protein abundance: 0.988 ± 0.027
NKIRAS1; concentration: 8mM
  NP40-soluble protein abundance: 1 ± 0.018
NKIRAS1; concentration: 10mM
  NP40-soluble protein abundance: 0.9796 ± 0.0011
POLG2; concentration: 1mM
  NP40-soluble protein abundance: 0.994 ± 0.073
POLG2; concentration: 2mM
  NP40-soluble protein abundance: 1.03 ± 0.056
POLG2; concentration: 4mM
  NP40-soluble protein abundance: 0.996 ± 0.072
POLG2; concentration: 6mM
  NP40-soluble protein abundance: 1.06 ± 0.051
POLG2; concentration: 8mM
  NP40-soluble protein abundance: 1.07 ± 0.043
POLG2; concentration: 10mM
  NP40-soluble protein abundance: 1.05 ± 0.021
PRKRIP1; concentration: 1mM
  NP40-soluble protein abundance: 1.03 ± 0.053
PRKRIP1; concentration: 2mM
  NP40-soluble protein abundance: 1.14 ± 0.12
PRKRIP1; concentration: 4mM
  NP40-soluble protein abundance: 1.1 ± 0.11
PRKRIP1; concentration: 6mM
  NP40-soluble protein abundance: 1.14 ± 0.073
PRKRIP1; concentration: 8mM
  NP40-soluble protein abundance: 1.16 ± 0.1
PRKRIP1; concentration: 10mM
  NP40-soluble protein abundance: 1.15 ± 0.15
SNX6; concentration: 1mM
  NP40-soluble protein abundance: 0.992 ± 0.031
SNX6; concentration: 2mM
  NP40-soluble protein abundance: 1.03 ± 0.12
SNX6; concentration: 4mM
  NP40-soluble protein abundance: 0.991 ± 0.069
SNX6; concentration: 6mM
  NP40-soluble protein abundance: 1.03 ± 0.076
SNX6; concentration: 8mM
  NP40-soluble protein abundance: 1 ± 0.077
SNX6; concentration: 10mM
  NP40-soluble protein abundance: 1.03 ± 0.079
TFIP11; concentration: 1mM
  NP40-soluble protein abundance: 1.01 ± 0.028
TFIP11; concentration: 2mM
  NP40-soluble protein abundance: 1.01 ± 0.033
TFIP11; concentration: 4mM
  NP40-soluble protein abundance: 1.07 ± 0.042
TFIP11; concentration: 6mM
  NP40-soluble protein abundance: 1.08 ± 0.05
TFIP11; concentration: 8mM
  NP40-soluble protein abundance: 1.09 ± 0.015
TFIP11; concentration: 10mM
  NP40-soluble protein abundance: 1.13 ± 0.039
UniProt Q9BY77|Q9BY77-2; concentration: 1mM
  NP40-soluble protein abundance: 1 ± 0.038
UniProt Q9BY77|Q9BY77-2; concentration: 2mM
  NP40-soluble protein abundance: 1.06 ± 0.064
UniProt Q9BY77|Q9BY77-2; concentration: 4mM
  NP40-soluble protein abundance: 1.04 ± 0.042
